{"source": "PubChem BioAssay (EPA / NIEHS)", "note": "Activity calls are given as the source filed them. Rule for the calls: active = hit-call score of the fitted dose curve at least 0.9, where 1 is the maximum; inactive = score below 0.9."}
{"read-out": "Signal transducer and activator of transcription 3 (Homo sapiens) (UniProt P40763)", "assay": "LTEA_HepaRG_STAT3: Life Technologies and Expression Analysis (LTEA) Assay for Signal transducer and activator of transcription (STAT3) using HepaRG (AID 2283529)", "conditions": "mRNA level, 48 h; actives raise or lower the signal", "protocol": "LTEA_HepaRG is a cell based, multiplexed-readout assay that uses HepaRG, a human liver cell line, with measurements taken at 48 hours after chemical dosing on a 96-well plate.LTEA_HepaRG_STAT3 is one of 102 assay component(s) measured in the LTEA HepaRG cell culture assay. It is a marker of Cell proliferation, survival, death.Data from the assay component LTEA_HepaRG_STAT3 was analyzed into 1 endpoint. This assay endpoint, LTEA_HepaRG_STAT3, was analyzed with bidirectional fitting relative to DMSO as the negative control and baseline of activity. Using a type of inducible reporter, measures of mRNA induction for gain or loss-of-signal activity can be used to understand regulation of transcription factor activity. To generalize the intended target to other relatable targets, this assay endpoint is annotated to the dna binding intended target family, where the subfamily is stat protein.\nA total of 1060 chemcials from the ToxCast library were tested in eight-point concentration-response experiments. Cell culture and cytotoxicity assays were conducted at Thermo Fisher Scientific's Custom Services facility (Madison, WI). A single lot of human HepaRG cells (Thermo Fisher Scientific, Frederick, MD) was used for the cell culture experiments. 96-well format collagen type I coated plates of human HepaRG cells were prepared using established methods. Briefly, cryopreserved HepaRG cells were thawed, plated at a density of approximately 100,000 cells/well in HepaRG Thaw, Plate, and General Purpose media (HPRG770, Thermo Fisher Scientific), and incubated for 48 hours. 0.5% DMSO was selected as vehicle control to balance the requisite need of DMSO in HepaRG cultures to maintain differentiation (for example, baseline metabolism, proportions of hepatocytes vs. cholangiocytes), while enabling further hepatic receptor pathway activation (for example, PXR and CAR) in response to chemical exposure. 48 hours after plating, the culture medium was replaced with HepaRG Serum-Free Incudtion Media. Cells were exposed to each test chemical in duplicate and maintained in CO2 incubators for another 48 hours. Chemical plates were thawed to room temperature and 200x concentrations of treatment groups were prepared. 8-point conentration-reponse curves were made with the highest exposure at 100 uM, followed by half-log dilutions, all in 0.5% DMSO. Each test plate contained variouse controls, induction positive controls (1mM phenobarbital), cytotoxicity positive controls ([…] aflatoxin B1), vehicle controls (0.5% DMSO), and total lysis controls (0.5% DMSO). Cell morphology images were taken using an Essen IncuCyte FLR automated microscope, with six 96-well plates imaged in about 24 minutes. Images were captured and exported and JPEG files. Spent culture media was transfered to black-well plates for the LDH assay, and remaining media was sorted at -80 C for later use. Cells were treated with RLT buffer and frozen until shipped for gene expression analysis. Total RNA was isolated from the cell suspension in 75 uL of Buffer RLT (Qiagen, Germantown, MD 20874) by Quintiles/Expression Analysis (Durham, NC) using a custom isolation procedure. Total RNA from each plate well was transferred to a preamplification plate. Fluidigm's 96.96 Dynamic ArrayTM (Fluidigm, Amsterdam, the Netherlands) technology was used for gene expression analyses by quantitative reverse transcription polymerase chain reaction (qRT-PCR, performed by Quintiles/Expression Analysis, Durham, NC)89. Standard TaqManTM Assays (Applied Biosystems/ThermoFisher Scientific, Foster City, CA) were used to assess the expression of 93 genes selected based on their selectivity and sensitivity to important hepatic receptors known to be modulated by environmental chemicals; importance in human hepatocyte functionality; and hepatotoxicity. […]"}
{"smiles": "CC1=C(/C=C/C(C)=C/C=C/C(C)=C/C(=O)O)C(C)(C)CCC1", "outcome": "inactive"}
{"smiles": "CCCCC(CC)COC(=O)CCCCC(=O)OCC(CC)CCCC", "note": "(stereo not given)", "outcome": "inactive"}
{"smiles": "CCCCCCCC(=O)O", "outcome": "inactive"}
{"smiles": "CCC(=C(c1ccc(O)cc1)c1ccc(OCCN(C)C)cc1)c1ccccc1", "outcome": "inactive"}
{"smiles": "c1ccc2c(c1)Cc1ccccc1-2", "outcome": "inactive"}
{"smiles": "CN1CCC[C@H]1c1cccnc1", "outcome": "inactive"}
{"smiles": "C=C(C)C(=O)OCCC(F)(F)C(F)(F)C(F)(F)C(F)(F)C(F)(F)C(F)(F)F", "outcome": "inactive"}
{"smiles": "Cc1cc(C)c(O)c(C)c1", "outcome": "inactive"}
{"smiles": "CC(C)(C)c1ccc(O)c(C(C)(C)C)c1", "AC50": "9.92 µM (active)"}
{"smiles": "NC(=O)N1C(=O)C(C(=O)c2cc(Cl)cs2)c2cc(F)c(Cl)cc21", "note": "(stereo not given)", "outcome": "inactive"}
{"smiles": "Oc1cccc(O)c1", "outcome": "inactive"}
{"smiles": "c1ccc2c(c1)ccc1ccccc12", "outcome": "inactive"}
{"smiles": "CCOC(=O)CC(O)(CC(=O)OCC)C(=O)OCC", "outcome": "inactive"}
{"smiles": "CCCCCCCCCCCCc1ccccc1S(=O)(=O)O", "outcome": "inactive"}
{"smiles": "CCCCCCCCC(=O)O", "outcome": "inactive"}
{"smiles": "CN1CCN(c2ccccc2/C=C2\\SCCN(c3ccc(Cl)c(Cl)c3)C2=O)CC1", "outcome": "inactive"}
{"smiles": "O=C(OCCOCCOC(=O)c1ccccc1)c1ccccc1", "outcome": "inactive"}
{"smiles": "NC(=O)N(O)[C@@H]1C=C[C@H](Oc2cccc(Oc3ccc(F)cc3)c2)C1", "outcome": "inactive"}
{"smiles": "CC(C)(C)c1cc(C(C)(C)C)c(O)c(C(C)(C)C)c1", "outcome": "inactive"}
{"smiles": "Cc1oc(-c2ccccc2)nc1CCOc1ccc(C[C@H](Nc2ccccc2C(=O)c2ccccc2)C(=O)O)cc1", "AC50": "21.2 µM (active)"}
{"smiles": "OC1CCC(C2CCCCC2)CC1", "note": "(stereo not given)", "outcome": "inactive"}
{"smiles": "N#C[C@@H]1CC(F)(F)CN1C(=O)CNC1CC2CCC(C1)N2c1ncccn1", "note": "(stereo not given in full)", "AC50": "12.5 µM (active)"}
{"smiles": "CCCCCCC(=O)O", "outcome": "inactive"}
{"smiles": "Oc1cc2ccccc2c2ccccc12", "outcome": "inactive"}
{"smiles": "OCCC(F)(F)C(F)(F)C(F)(F)C(F)(F)C(F)(F)C(F)(F)C(F)(F)C(F)(F)F", "outcome": "inactive"}
{"smiles": "O=c1c(-c2ccc(O)cc2)coc2cc(O)ccc12", "outcome": "inactive"}
{"smiles": "COCC(C)O", "note": "(stereo not given)", "outcome": "inactive"}
{"smiles": "CC(=O)NC1(c2cccc(F)c2)CCN(CC[C@@]2(c3ccc(Cl)c(Cl)c3)CN(c3ccccc3)C(=O)CO2)CC1", "outcome": "inactive"}
{"smiles": "CC(O)CO", "note": "(stereo not given)", "outcome": "inactive"}
{"smiles": "ClC1=C(Cl)C(Cl)(Cl)C(Cl)=C1Cl", "outcome": "inactive"}
{"smiles": "CC(C)(C)c1cccc(C(C)(C)C)c1O", "outcome": "inactive"}
{"smiles": "CCCCCCCCCCCCCCCS(=O)(=O)Oc1ccccc1", "outcome": "inactive"}
{"smiles": "CC(C)(C)CC(C)(C)c1ccc(O)c(-n2nc3ccccc3n2)c1", "outcome": "inactive"}
{"smiles": "CC[C@H](c1ccc(O)cc1)[C@@H](CC)c1ccc(O)cc1", "AC50": "93.8 µM (active)"}
{"smiles": "O=C(O)Cc1cc(I)c(Oc2cc(I)c(O)c(I)c2)c(I)c1", "outcome": "inactive"}
{"smiles": "COc1ccc([N+](=O)[O-])cc1N", "outcome": "inactive"}
{"smiles": "Nc1cccc2c(N)cccc12", "outcome": "inactive"}
{"smiles": "CCCCCCCCCCCCN1CCCC1=O", "outcome": "inactive"}
{"smiles": "CCC(C)(C)C1CCC(O)CC1", "note": "(stereo not given)", "outcome": "inactive"}
{"smiles": "CC#C[C@]1(O)CC[C@H]2[C@@H]3CCC4=CC(=O)CCC4=C3[C@@H](c3ccc(N(C)C)cc3)C[C@@]21C", "outcome": "inactive"}
